From PubChem BioAssay (NCI)
About 79,000 compounds went through this panel and 15% of them were active in at least one assay; those are over-represented in the sample as a whole. Active and inactive are the calls of the source. No stated cut-off is given here; in the data, active means growth inhibition above about 70%; inactive means the rest. Where a SMILES comes first, the peptide text is derived from it. [ ]: non-standard residue; d: D form. The star is where a group is joined. Cbz = O=C(OCc1ccccc1)*; Nva = CCC[CH](N)C(=O)O

Assays:
[1] = NCI Yeast Anticancer Drug Screen. Data for the rad50 strain (AID 155);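 further: 0% = growth of vehicle-only cultures of the same strain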; conditions: S. cerevisiae rad50 strain growth inhibition; at 50.0 µM; stronger effect = higher value
Outline: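 Relative growth inhibition (compound vs vehicle) was measured in yeast with a defined repair-gene alteration.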

[2] = NCI Yeast Anticancer Drug Screen. Data for the sgs1 mgt1 strain (AID 161);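 further: 0% = growth of cultures given vehicle only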; conditions: S. cerevisiae sgs1 mgt1 strain, at 50.0 µM, stronger effect = higher value
Outline: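 Test agents were incubated with a DNA-repair-mutant yeast strain. Growth was then read and compared against vehicle-treated controls.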

[3] = NCI Yeast Anticancer Drug Screen. Data for the cln2 rad14 strain (AID 165);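 further: 0% = growth equal to vehicle treated cultures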; conditions: S. cerevisiae cln2 rad14 strain, at 50.0 µM, stronger effect = higher value
Outline: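 The screen exposed genetically defined yeast (cln2 rad14) to test compounds and scored growth inhibition relative to vehicle-treated controls.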

[4] = NCI Yeast Anticancer Drug Screen. Data for the bub3 strain (AID 167); conditions: S. cerevisiae bub3 mutant strain, at 50.0 µM, stronger effect = higher value
Outline: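 Screening used yeast with an engineered genetic alteration affecting cell cycle control. Compound-exposed cultures were compared with vehicle cultures, and reduced growth was taken as inhibition.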

[5] = NCI Yeast Anticancer Drug Screen. Data for the mlh1 rad18 strain (AID 175); conditions: S. cerevisiae mlh1 rad18 strain growth inhibition; at 50.0 µM; stronger effect = higher value
Outline: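 Compound-treated yeast growth, normalised to vehicle controls. Strain bears defined DNA repair mutations.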

Measured: growth inhibition

CCOC(=O)C(C#N)C1(C(C#N)C(=O)OCC)C(=O)Nc2ccccc21 (stereo not drawn)
inactive: [1] 1.8% | [2] 19.8% | [3] 21.8% | [4] 24.7% | [5] 32.3%

NCCCNCCS
inactive: [1] 19.6% | [2] 22.6% | [3] 18.3% | [4] 2.5% | [5] 17.1%

O=C(N/N=C/c1cc(-c2ccccc2Cl)c(-c2ccccc2Cl)o1)c1ccncc1
inactive: [1] 14.5% | [2] 38.4% | [3] 28% | [4] 26.7% | [5] 28.3%

COC(=O)C1(NC(=O)C2(N3C(=O)c4ccccc4C3=O)CCCC2)CCCC1
inactive: [1] -7.95% | [2] -12.7% | [3] -9.45% | [4] -17.9% | [5] 1.6%

CC(C)OC1(c2ccccc2)c2cccc3cccc(c23)C1(O)c1ccccc1 (stereo not drawn)
inactive: [1] 18.2% | [2] 22.8% | [3] 7.7% | [4] 3.35% | [5] 6.75%

O=C(Nc1c(O)[nH][nH]c1=O)c1ccccc1
inactive: [1] 0.45% | [2] -9.7% | [3] -36% | [4] -15.7% | [5] -0.1%

CC(C)NC(=O)OCc1c(COC(=O)NC(C)C)c(S(=O)c2ccccc2)n2c1CCC2 (stereo not drawn)
inactive: [1] 12.6% | [2] 9.05% | [3] -27.1% | [4] 18.6% | [5] -6.4%

Cc1n[nH]c(=O)n1N1C(=O)c2ccccc2C1=O
inactive: [1] -1.25% | [2] -25.7% | [3] -3.45% | [4] -19.6% | [5] -26.6%

O=C(OC1CC2CCC23CCC13)c1ccccc1 (stereo not drawn)
inactive: [1] -1.35% | [2] 10.2% | [3] -7.6% | [4] -37.5% | [5] -18.9%

CSc1ccc(NC(=O)Nc2ccc(Cl)cc2[N+](=O)[O-])cc1
inactive: [1] -4.55% | [2] 13.6% | [3] -6.05% | [4] 17.9% | [5] 20.3%

O=C(NCCSC(=O)Nc1ccccc1)Nc1ccccc1
inactive: [1] 0% | [2] 5.25% | [3] -10% | [4] 29.1% | [5] 8.55%

COc1cc(C2NCCC(c3ccccc3)(c3ccccc3)N2)cc(OC)c1OC (stereo not drawn)
inactive: [1] -30.9% | [2] 5.25% | [3] 4.55% | [4] -7.6% | [5] 5.5%

Cc1nn(C)c2c1C(=O)N(C)CC(=O)N2C
inactive: [1] -25.1% | [2] -22.9% | [3] -14.2% | [4] -20.8% | [5] -8.25%

CNc1cccc2c1C(C)C[C@]1(C)C(=O)Nc3ccccc3[C@H]21 (stereo partly drawn)
inactive: [1] -36.5% | [2] -22.6% | [3] -31.1% | [4] -35.8%

c1ccc(-c2ccccc2-c2ccccc2)cc1
inactive: [1] 18.1% | [2] 10.6% | [3] -2.75% | [4] -8.15% | [5] 20.8%

c1ccc2c(-c3nn[nH]n3)nccc2c1
inactive: [1] 11.6% | [2] -6.5% | [3] -16.9% | [4] -19.9% | [5] -10.9%

FC(F)(F)c1ccc2c(c1)N(CCCN1CCN(CCN3CCCCC3)CC1)c1ccccc1S2
active: [1] 88.9% | [2] 89% | [4] 87.4% | [5] 91.8%
inactive: [3] 27.2%

CCCC(NC(=O)OCc1ccccc1)C(=O)NC(C(=O)O)C(C)CC (stereo not drawn) (Cbz-[Nva]-Ile-OH; configuration not given here)
inactive: [1] 26.3% | [2] 2.75% | [3] 29.1% | [4] 4.55% | [5] 9.6%

CCCCCCCCC(=O)Nc1nc2nc[nH]c2c(=O)[nH]1
inactive: [1] -9.65% | [2] -15.3% | [3] -30.1% | [4] -14.3% | [5] -5.45%

Cc1nc2ccccc2n1CCC(N)=O
inactive: [1] 24.6% | [2] 6.1% | [3] 12.3% | [4] -26.9% | [5] -2.35%

Nc1ccnn2c(-c3ccccc3)nnc12
inactive: [1] -0.55% | [2] -5.7% | [3] 4.25% | [4] 12.4%

CCOC(=O)c1c(N)n(-c2ccccc2)c(=S)n(-c2ccccc2)c1=O
inactive: [1] -17% | [2] -32.5% | [3] 14.6% | [4] -40.2% | [5] -41.4%

Cc1nc(Nc2ccc(Cl)c(Cl)c2)sc1C(/C=C/c1ccc2c(c1)OCO2)=N/Nc1ccc([N+](=O)[O-])cc1[N+](=O)[O-]
inactive: [1] -21.2% | [2] 3.75% | [3] 3.45% | [4] -9.55% | [5] 2.45%

CCCCNC(=O)c1cccc(OC)c1OC
inactive: [1] 2.25% | [2] 4.3% | [3] 2.35% | [4] -5.65% | [5] 3.45%

CC(=Nc1ccc(Cl)cc1)c1ccncc1
inactive: [1] -31.9% | [2] -14.8% | [3] -6.4% | [4] 1.3% | [5] -1.8%

CCCOC(=O)CCBr
inactive: [1] -2.55% | [2] -13.9% | [3] -57% | [4] -22.9% | [5] -8.1%
